Structures are written as SMILES. Records with an inconclusive call do not appear. The source made the active and inactive calls. The calls were made as follows: active = hit-call score of the fitted dose curve at least 0.9, where 1 is the maximum; inconclusive = response in the unintended direction; inactive = score below 0.9.

Data on 40 compounds can be found in PubChem BioAssay (EPA / NIEHS).

Broad substrate specificity ATP-binding cassette transporter ABCG2 (Homo sapiens), sequence (Q9UNQ0 whole entry, looked up): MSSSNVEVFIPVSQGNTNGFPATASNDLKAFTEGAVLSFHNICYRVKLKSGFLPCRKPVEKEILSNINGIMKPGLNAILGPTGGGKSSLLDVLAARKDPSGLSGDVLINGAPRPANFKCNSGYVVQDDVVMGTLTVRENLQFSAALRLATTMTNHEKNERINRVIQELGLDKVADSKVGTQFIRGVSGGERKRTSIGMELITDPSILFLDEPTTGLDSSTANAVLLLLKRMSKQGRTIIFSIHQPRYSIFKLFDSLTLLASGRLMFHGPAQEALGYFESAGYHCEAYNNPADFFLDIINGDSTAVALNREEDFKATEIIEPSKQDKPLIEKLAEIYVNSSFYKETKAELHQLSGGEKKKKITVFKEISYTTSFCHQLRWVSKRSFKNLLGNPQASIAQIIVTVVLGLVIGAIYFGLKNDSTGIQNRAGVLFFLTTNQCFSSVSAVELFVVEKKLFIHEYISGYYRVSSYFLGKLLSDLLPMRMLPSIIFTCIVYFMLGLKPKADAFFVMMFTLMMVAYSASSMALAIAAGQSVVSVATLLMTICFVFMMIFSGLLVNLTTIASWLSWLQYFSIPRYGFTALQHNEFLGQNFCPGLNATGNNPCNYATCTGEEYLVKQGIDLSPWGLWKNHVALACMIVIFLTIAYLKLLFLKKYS

Read-out in this test: Broad substrate specificity ATP-binding cassette transporter ABCG2 (Homo sapiens) (UniProt Q9UNQ0)
Nature of the test: CLD_ABCG2_24hr: CellzDirect (CLD) Gene Expression Assay for ABC Transporter (ABCG2) at 24 hours (AID 2283685). As to the method:
CLD_24hr is a cell-based, multiplexed-readout assay that uses hepatocyte, a human liver primary cell, with measurements taken at 24 hours after chemical dosing in a 96-well plate.CLD_ABCG2_24hr is one of 16 assay component(s) measured or calculated from the CLD_24hr assay. It is designed to make measurements of mRNA induction, a form of inducible reporter, as detected with chemiluminescence signals by Quantitative Nuclease Protection Assay (qNPA) technology.Data from the assay component CLD_ABCG2_24hr was analyzed at the endpoint, CLD_ABCG2_24hr, in the positive analysis fitting direction relative to DMSO as the negative control and baseline of activity. Using a type of inducible reporter, gain-of-signal activity can be used to understand changes in the reporter gene as they relate to the gene ABCG2. Furthermore, this assay endpoint can be referred to as a primary readout. To generalize the intended target to other relatable targets, this assay endpoint is annotated to the transporter intended target family, where subfamily is ABC transporter.
Human hepatocyte cultures were treated daily for two consecutive days with fresh dosing solutions containing appropriate concentrations of the 320 ToxCast chemicals (chemical identities were blinded to CellzDirect and other ToxCast collaborators), vehicle control (0.2% DMSO), and positive control inducers as summarized in Table 1. Due to the large number of treatment groups and chemicals examined, the ToxCast chemicals were divided into two groups (spanning two independent cultures of hepatocytes from separate donor preparations (Hu778: ToxCast plates 1 and 2; Hu776: ToxCast plates 3 and 4). Each preparation of human hepatocyte cultures was treated with respective vehicle control, medium only control, set of six positive controls/reference chemicals for the five hepatic receptor pathways, and a subset of eight of the ToxCast chemicals (indoxacarb, pyrithiobac-sodium, norflurazon, cyhalofop-butyl, methomyl, thiram, acetochlor, and propiconazole). These replicate data, coupled with internal replicates designed within the blinded ToxCast chemical library, provided additional data to evaluate interindividual differences between hepatocyte preparations and their potential impact on chemical profiles.Cell morphology and integrity were evaluated using phase-contrast microscopy as an indicator of hepatocyte cell health (Tyson & Green, 1987). Cultures for each treatment group (i.e., media, vehicle [0.2% DMSO], positive control inducers [multiple concentrations], and the ToxCast chemicals [multiple concentrations]) were observed and cell morphology was assessed relative to vehicle control cultures at each harvest time point (0, 6, 24, or 48 h). […] Images were evaluated at the conclusion of the study to assess changes in cell integrity and account for the effects of chemical exposure on uncharacteristic changes in concentration-dependent gene expression profiles. The results from these determinations of apparent cytotoxicity were annotated (yes/no) alongside the corresponding qNPA data for reference.At the conclusion of each treatment period, hepatocyte cultures (96-well) were washed with 1 volume of HBSS, lysed by addition of 25 ul ArrayPlate lysis buffer (HTG, Tucson, AZ), and 70 ul/well of Denaturation Oil, denatured by incubation at 95C for 10 min, and frozen at approximately -70C until analysis by nuclease protection assay (qNPA) (Roberts et al., 2007). For qNPA analysis, cell lysates were thawed at 50C for approximately 30 min, qNPA probes were added, and samples were incubated at 95C for 10 min to begin the detection process by denaturing the target RNA, dissociating the duplexes and secondary structure hybridization. At the conclusion of the hybridization period, S1 nuclease reagent was added to each sample to digest all nonprotected nucleotides at 50C for 60-90 min. […]
As to `CCc1cccc(CC)c1N(COC)C(=O)CCl`, the outcome was inactive.
With `CC(COc1ccc(Oc2ccccc2)cc1)Oc1ccccn1` (stereo not given), the call was inactive.
Take `CN(C)C(=O)Nc1cccc(C(F)(F)F)c1`: the call was inactive.
In the case of `O=c1ccc(=O)[nH][nH]1`, the call was inactive.
The same measure, in the same setting: the result for `CCCCSP(=O)(SCCCC)SCCCC` reads “inactive”; that for `CN(C)NC(=O)CCC(=O)O`, “inactive”; that for `CCOC(=O)CC(SP(=O)(OC)OC)C(=O)OCC` (stereo not given), “inactive”.
Regarding `CSc1nnc(C(C)(C)C)c(=O)n1N`, the call was inactive.
As for `N#CSCSC#N`, the call was inactive.
In the case of `Cc1ccn2nc(S(=O)(=O)Nc3c(F)cccc3F)nc2n1`, the compound was classed as inactive.
Regarding `COc1cccc(C(=O)NN(C(=O)c2cc(C)cc(C)c2)C(C)(C)C)c1C`, the call was inactive.
Turning to `C[Si](Cn1cncn1)(c1ccc(F)cc1)c1ccc(F)cc1`, the call was inactive.
Consider `CC(=NC#N)N(C)Cc1ccc(Cl)nc1`, for which the compound was classed as inactive.
With `COc1ccc(C(=CC(=O)N2CCOCC2)c2ccc(Cl)cc2)cc1OC`, the call was inactive.
Regarding `CCCSP(=O)(OCC)Oc1ccc(Br)cc1Cl` (stereo not given), the compound was called inactive.
`CSC1=N[C@@](C)(c2ccccc2)C(=O)N1Nc1ccccc1`: the outcome was inactive.
As to `CON=C(C(=O)OC)c1ccccc1CON=C(C)c1cccc(C(F)(F)F)c1`, the outcome was inactive.
Same read-out and setting: then `CC(C)N(C(=O)SCC(Cl)=C(Cl)Cl)C(C)C`, with “inactive”; and `C#CCC1=C(C)C(OC(=O)C2C(C=C(C)C)C2(C)C)CC1=O` (stereo not given), with “inactive”.
On to `COP(=O)(OC)SCn1c(=O)oc2cc(Cl)cnc21`, for which the result was inactive.
In the case of `Nc1nc(N)nc(NC2CC2)n1`, the compound was classed as inactive.
For `CCOP(=S)(OCC)OC(Cl)C(Cl)(Cl)Cl` (stereo not given), the call was inactive.
The same measure, in the same setting: then `CCCCOC(=O)c1ccccc1C(=O)O`, with “inactive”; and `CNC(=O)ON=C(C)SC`, with “inactive”; and `C[N+]1(C)CCCCC1`, with “inactive”.
On to `COc1cc(OC)nc(Sc2cccc(Cl)c2C(=O)O)n1`, for which the compound was called inactive.
As to `CCOP(=S)(OCC)SCCSCC`, the compound was called inactive.
For the compound `FC(F)C(F)(F)OCC(Cn1cncn1)c1ccc(Cl)cc1Cl` (stereo not given), the result was inactive.
In the case of `Nc1c(Cl)cc([N+](=O)[O-])cc1Cl`, the call was inactive.
With `CC[C@H](C)[C@H]1O[C@]2(C=C[C@@H]1C)C[C@@H]1C[C@@H](C/C=C(\C)[C@@H](O[C@H]3C[C@H](OC)[C@@H](O[C@H]4C[C@H](OC)[C@@H](NC)[C@H](C)O4)[C@H](C)O3)[C@@H](C)/C=C/C=C3\CO[C@@H]4[C@H](O)C(C)=C[C@@H](C(=O)O1)[C@]34O)O2`, the outcome was inactive.
`CCOP(=O)(SC(C)CC)N1CCSC1=O` (stereo not given): the outcome was inactive.
For the compound `CCOP(=S)(Oc1cnc(C(C)(C)C)nc1)OC(C)C` (stereo not given), the call was inactive.
Still for that read-out and setting: then `C#CC(C)(C)NC(=O)c1cc(Cl)cc(Cl)c1`, with “inactive”.
On the same count and under the same terms, then `COP(=O)(OC)C(O)C(Cl)(Cl)Cl` (stereo not given), with “inactive”.
With `CCCOCC(=Nc1ccc(Cl)cc1C(F)(F)F)n1ccnc1`, the AC50 was 20 µM (active).
`S=C1NCCN1`: the outcome was inactive.
On the same count and under the same terms, the result for `CCCSP(=O)(OCC)SCCC` reads “inactive”.
Still for that read-out and setting: then `CCOP(=O)(OCC)Oc1cc(C)nc(C(C)C)n1`, with “inactive”.
Turning to `CC(C)=CC1C(C(=O)OCN2C(=O)C3=C(CCCC3)C2=O)C1(C)C` (stereo not given), the call was inactive.
As to `C=C(C)[C@H]1Cc2c(ccc3c2O[C@@H]2COc4cc(OC)c(OC)cc4[C@@H]2C3=O)O1`, the AC50 is 6.65 µM (active).
